The text below walks through data of PubChem BioAssay (NCI).

Each structure is given as a SMILES string. This is part of a sample that, as a whole, favours compounds with a hit. Of some 83,000 tested, about 20% had one in any assay.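 Growth was measured after 48 h exposure to one concentration of compound in 96-well plates. Values under 10 count as active.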 Unmarked numbers belong to inactive results. Activity calls are given as the source filed them.

Some test systems named below: SR leukemia; RPMI-8226 leukemia; OVCAR-8 ovarian; OVCAR-5 ovarian; OVCAR-4 ovarian; SK-OV-3 ovarian; IGROV1 ovarian; HS 578T breast; NCI/ADR-RES ovarian; T-47D breast; BT-549 breast; MDA-MB-435 melanoma; SW-620 colon; MCF7 breast; HCT-116 colon; HCC-2998 colon; KM12 colon.
Assay in all cases: NCI-60 one-dose screen, 48 h (100 = growth as untreated, 0 = no growth, -100 = all killed)
Details in all cases: 10 µM unless noted

`Cc1ccc(N2C(=O)/C(=C/C=C/c3ccco3)SC2=S)cc1`: the growth with SR leukemia is 56.6%; in the experiment on RPMI-8226 leukemia, 75.3%; with OVCAR-8 ovarian, 99.2%; in the experiment with OVCAR-5 ovarian it was 103%; with OVCAR-4 ovarian, 92.4%; in the experiment on SK-OV-3 ovarian it was 107%. Also, the growth is 103% in the experiment on IGROV1 ovarian; 96.2% with HS 578T breast; 97.6% in the experiment with NCI/ADR-RES ovarian; 71.6% in the experiment on T-47D breast; 126% in the experiment on BT-549 breast; 90.6% with MDA-MB-435 melanoma. In addition, the growth in the experiment on SW-620 colon is 90.1%; in the experiment with MCF7 breast, 66.4%; with HCT-116 colon, 94.2%; with HCC-2998 colon, 101%; with KM12 colon, 95.4%.
For the compound `Cc1ccc(C(=O)NN2C(=O)/C(=C/C=C/c3ccco3)SC2=S)cc1`, the growth was 84.5% in the experiment on SR leukemia; 102% with RPMI-8226 leukemia; 99.7% in the experiment on OVCAR-8 ovarian; 100% in the experiment with OVCAR-5 ovarian; 92.8% with OVCAR-4 ovarian; 107% in the experiment with SK-OV-3 ovarian. Further, the growth in the experiment with IGROV1 ovarian was 98.4%; in the experiment with HS 578T breast, 96.5%; in the experiment with NCI/ADR-RES ovarian, 97.5%; in the experiment with T-47D breast it was 95.4%; in the experiment with BT-549 breast, 137%; in the experiment on MDA-MB-435 melanoma, 90.7%. Moreover, the growth in the experiment with SW-620 colon is 106%; in the experiment on MCF7 breast it was 82%; in the experiment with HCT-116 colon, 98.2%; in the experiment on HCC-2998 colon it was 107%; with KM12 colon it was 102%.
Consider `COCCNc1ccc2ncc(C#Cc3cncc(C(=O)Nc4ccc(CN5CCN(C)CC5)c(C(F)(F)F)c4)c3)n2n1`, for which the growth with SR leukemia is -6.69% (active); in the experiment with RPMI-8226 leukemia, -26.7% (active); in the experiment on OVCAR-8 ovarian, -5.34% (active); in the experiment on OVCAR-5 ovarian it was 3.94% (active); with OVCAR-4 ovarian, -10.6% (active); with SK-OV-3 ovarian, -63% (active). For the same compound, the growth in the experiment with IGROV1 ovarian was -12% (active); with HS 578T breast, -33.9% (active); in the experiment with NCI/ADR-RES ovarian, 43.9%; in the experiment with T-47D breast it was -7.3% (active); in the experiment on BT-549 breast, -36.7% (active); in the experiment on MDA-MB-435 melanoma, -24.8% (active). Also, the growth is -54.1% (active) in the experiment with SW-620 colon; -30.7% (active) in the experiment on MCF7 breast; -66.9% (active) with HCT-116 colon; -23.6% (active) with HCC-2998 colon; -9.09% (active) in the experiment on KM12 colon.
For the compound `CCOc1cccc(-c2nc3sccn3c2-c2ccnc(S(C)(=O)=O)n2)c1`, the growth was 68.2% in the experiment with SR leukemia; 97.1% in the experiment with RPMI-8226 leukemia; 102% in the experiment on OVCAR-8 ovarian; 106% in the experiment with OVCAR-5 ovarian; 87% with OVCAR-4 ovarian; 112% in the experiment on SK-OV-3 ovarian. Further, the growth is 94.2% in the experiment on IGROV1 ovarian; 102% in the experiment with HS 578T breast; 103% in the experiment with NCI/ADR-RES ovarian; 65.8% with T-47D breast; 122% with BT-549 breast; 95% with MDA-MB-435 melanoma. The growth in the experiment on SW-620 colon was 103%; in the experiment on MCF7 breast it was 36%; in the experiment on HCT-116 colon, 92.6%; in the experiment on HCC-2998 colon it was 80.8%; with KM12 colon it was 87.6%.
With `CC(C)(C)n1nnnc1C(Nc1cccc2c1OCO2)c1cc2cccc3ccc4cccc1c4c32` (stereo unspecified), the growth was 82.3% in the experiment on SR leukemia; 55.3% in the experiment on RPMI-8226 leukemia; 90% with OVCAR-8 ovarian; 91.9% with OVCAR-5 ovarian; 79.2% with OVCAR-4 ovarian; 94.5% in the experiment on SK-OV-3 ovarian. Also, the growth was 81.2% with IGROV1 ovarian; 88.7% in the experiment on HS 578T breast; 83.5% with NCI/ADR-RES ovarian; 65.9% in the experiment on T-47D breast; 130% with BT-549 breast; 84.2% with MDA-MB-435 melanoma. The growth with SW-620 colon was 88.8%; with MCF7 breast it was 64.9%; with HCT-116 colon it was 63%; with HCC-2998 colon, 98.7%; in the experiment with KM12 colon it was 95.4%.
Turning to `Nc1nc(-c2cccc([N+](=O)[O-])c2)c(N=Nc2ccccc2)s1`, the growth with SR leukemia is 56.1%; in the experiment with RPMI-8226 leukemia it was 52.9%; in the experiment on OVCAR-8 ovarian, 58.2%; in the experiment on OVCAR-5 ovarian, 79.4%; in the experiment on OVCAR-4 ovarian, 59.2%; in the experiment on SK-OV-3 ovarian it was 62.3%. The growth was 82.5% in the experiment on IGROV1 ovarian; 70.4% in the experiment with HS 578T breast; 54.9% in the experiment with NCI/ADR-RES ovarian; 40.5% in the experiment on T-47D breast; 73.2% in the experiment on BT-549 breast; 64.9% with MDA-MB-435 melanoma. Also, the growth in the experiment with SW-620 colon was 64.9%; in the experiment on MCF7 breast it was 51.9%; in the experiment on HCT-116 colon it was 54.8%; with HCC-2998 colon it was 71.6%; with KM12 colon, 44%.
Turning to `Cc1ccc2sc3c(c2c1)OC(N)=C(C#N)C3c1cccc(F)c1` (stereo unspecified), the growth with SR leukemia is 9.55% (active); in the experiment with RPMI-8226 leukemia, 14.4%; with OVCAR-8 ovarian it was 4.8% (active); in the experiment on OVCAR-5 ovarian, 14.4%; in the experiment on OVCAR-4 ovarian, 20.3%; in the experiment with SK-OV-3 ovarian, 22.5%. The growth in the experiment on IGROV1 ovarian was 18.8%; with HS 578T breast, 5.7% (active); in the experiment on NCI/ADR-RES ovarian it was 5.79% (active); in the experiment with T-47D breast, 35.5%; in the experiment on BT-549 breast, -6.44% (active); with MDA-MB-435 melanoma, -28.6% (active). The growth with SW-620 colon was 15.2%; in the experiment with MCF7 breast, 15.2%; in the experiment on HCT-116 colon, -24.6% (active); in the experiment on HCC-2998 colon it was 6.17% (active); in the experiment with KM12 colon, 2.9% (active).
As to `COc1ccc(OC)c(-c2nc(SCC(=O)c3ccc(Br)cc3)nc(Nc3ccc(S(N)(=O)=O)cc3)c2C#N)c1`, the growth is 13.9% with SR leukemia; 51.2% in the experiment with RPMI-8226 leukemia; 62.8% in the experiment with OVCAR-8 ovarian; 73.3% with OVCAR-5 ovarian; 57.3% with OVCAR-4 ovarian; 79.9% with SK-OV-3 ovarian. In addition, the growth with IGROV1 ovarian is 54.7%; with HS 578T breast, 13.4%; in the experiment with NCI/ADR-RES ovarian it was 74.4%; in the experiment on T-47D breast, 71.1%; in the experiment on BT-549 breast, 49.4%; in the experiment with MDA-MB-435 melanoma, -18.6% (active). Also, the growth was 36% in the experiment with SW-620 colon; 28.9% in the experiment on MCF7 breast; 15.4% in the experiment with HCT-116 colon; 70.9% in the experiment on HCC-2998 colon; 20.9% in the experiment with KM12 colon.
